Where “and” joins values, the source holds several entries; their conditions need not be identical. Equal values may be shown once. Inconclusive results are not listed. Calls of active or inactive are those of the source. The call rests on the fitted dose curve; in most records, active means well fitted cell-killing curve with a large enough effect in the repeat runs; inconclusive means weak or mixed curves, or effect the other way; inactive means no such curve, though single readings can be large or run the other way.
Test: qHTS assay to identify small molecule agonists of the vitamin D receptor (VDR) signaling pathway - cell viability counter screen (AID 743224); further: nearly all actives have a fitted effect of over 50% in size
Conditions: VDR-bla HEK293T viability, CellTiter-Glo luminescence, 16 h; series mostly up to 62.6 µM; activity change, negative = cytotoxicity: at the top concentration
Excerpt: U.S. Tox21 Program National Center for Advancing Translational Sciences [NCATS] NIH Chemical Genomics Center [NCGC] U.S. Environmental Protection Agency [EPA] National Institutes of Environmental Health Sciences [NIEHS] National Toxicology Program [NTP] U.S. Food and Drug Administration [FDA] Tox21 Assay Overview: The vitamin D receptor (VDR), a member of nuclear hormone receptor superfamily, plays a critical role in calcium homeostasis and bone metabolism. It is also involved in cell differentiation and growth, and thrombogenicity. […] The cytotoxicity of the Tox21 compound library against the VDR-bla cell line was tested in parallel by measuring the cell viability using CellTiter-Glo assay (Promega, Madison, WI) in the same wells.
Tox21 Assay Protocol Summary: VDR-bla cells were dispensed at 2,000 cells/6 uL/well into black wall/clear-bottom 1536-well plates using a Multidrop Combi (Thermo Fisher Scientific, Waltham, MA) dispenser. After the assay plates were incubated at a 37C and 5% CO2 for 4 h, 23 nL of compounds dissolved in DMSO, positive controls or DMSO only was transferred to the assay plate by a Pintool station (Kalypsys, San Diego, CA). The plates were incubated at 37C and 5% CO2 for 16 h. After 1 uL of LiveBLAzerTM B/G FRET substrate was added using a Bioraptr Flying Reagent Dispenser (FRD) workstation (Beckman Coulter, Indianapolis, IN, USA), the plates were incubated at room temperature for 2 h, and fluorescence intensity was measured by an Envision plate reader (PerkinElmer, Shelton, CT). For cell viability readout that measures cytotoxicity, 3 ul/well of CellTiter-Glo reagent was added into the assay plates using a FRD. After 30 min incubation at room temperature, the luminescence intensity in the plates was measured using a ViewLux (PerkinElmer) plate reader.
On the % scale 0 is the no-effect control and ±100 the full control effect; potency means the concentration at half of the fitted maximal effect.

Row | SMILES | activity change, negative = cytotoxicity | Potency
1 | C=CCOC(=O)C(C)(C)OC(=O)c1cc(-n2c(=O)cc(C(F)(F)F)n(C)c2=O)ccc1Cl | 6.96% (inactive) | –
2 | CC[N+]1(CCOC(=O)C(O)(c2ccccc2)c2ccccc2)CCCCC1 | -2.53% (inactive) | –
3 | Nc1ccccc1C(=O)OCC(O)CO (stereo not given) | -20.2% (inactive) | –
4 | C#C[C@]1(O)CC[C@H]2[C@@H]3CCC4=CC(=O)CCC4=C3C=C[C@@]21CC | 1.27% (inactive) | –
5 | Nc1cccc2ccccc12 | – | inactive
6 | COC1CC(=C(c2cccs2)c2cccs2)C[N+](C)(C)C1 (stereo not given) | -2.82% (inactive) | –
7 | CCCCOC(=O)CCC(=O)OCCCC | -1.17% (inactive) | –
8 | C[C@H]1[C@@H]2Cc3ccc(O)cc3[C@@]1(C)CCN2C | -14.2% [at 232 µM] (inactive) | –
9 | COC(=O)C1(O)c2ccccc2-c2ccccc21 | 0.112% (inactive) | –
10 | CCOC(=O)C1OC1(C)c1ccccc1 (stereo not given) | – | inactive
11 | COCc1cnc(C2=NC(C)(C(C)C)C(=O)N2)c(C(=O)O)c1 (stereo not given) | 11.3% (inactive) | –
12 | C=CC(=O)OCC | 11.4% [at 81.1 µM] (inactive) | –
13 | O=S(=O)(c1ccccc1)c1ccccc1 | 2.6% (inactive) | –
14 | O=C([O-])c1ccccn1.O=C([O-])c1ccccn1.O=C([O-])c1ccccn1.[Cr+3] | -6.66% (inactive) | –
15 | c1ccc2c(c1)sc1ccccc12 | 9.15% (inactive) | –
16 | OCC1CO1 (stereo not given) | – | inactive
17 | CCc1cnc(C2=NC(C)(C(C)C)C(=O)N2)c(C(=O)O)c1 (stereo not given) | – | inactive
18 | FC(F)OC(F)(F)C(F)Cl (stereo not given) | -1.57% (inactive) | –
19 | CC(O)CN1CCN(CC(=O)[O-])CCN(CC(=O)[O-])CCN(CC(=O)[O-])CC1.[Gd+3] (stereo not given) | -7.9% (inactive) | –
20 | CCOP(=S)(S)OCC | 0.0643% [at 81.1 µM] (inactive) | –

Row | SMILES | activity change, negative = cytotoxicity | Potency
21 | O=S(=O)(Cl)Cl | 0.506% (inactive) | –
22 | CCCCCCCCCCCCN(C)C | 7.51% (inactive) | –
23 | CC(Cl)C(=O)O (stereo not given) | 0.0409% [at 81.1 µM] (inactive) | –
24 | C=CCN1C[C@H](C)N([C@H](c2ccc(C(=O)N(CC)CC)cc2)c2cccc(OC)c2)C[C@H]1C | 20.4% (inactive) | –
25 | O=C(NC(=O)c1cc(F)c(F)cc1Cl)Nc1cc(F)ccc1N1CCC(C(=O)O)CC1 | 2.03% (inactive) | –
26 | O=C(Cl)OCCOCCOC(=O)Cl | 12.4% (inactive) | –
27 | NC(=O)CF | -4.8% (inactive) | –
28 | O=C=NC1CCCCC1 | -17.7% (inactive) | –
29 | [Cl-].[Cl-].[Hg+2] | – | 773 nM (active) and 1.1 µM (active)
30 | C[Si](Cn1cncn1)(c1ccc(F)cc1)c1ccc(F)cc1 | – | 12.7 µM (active)
31 | CCOP(=O)(O)C(N)=O | -0.458% (inactive) | –
32 | O=[N+]([O-])O[C@H]1CO[C@H]2[C@@H]1OC[C@H]2O[N+](=O)[O-] | -1.69% (inactive) | –
33 | C[CH2][Hg][S]c1ccccc1C(=O)O | – | 1.23 µM (active) and 2.11 µM (active)
34 | C[C@@H]1C[C@@H]([C@H](O)CC2CC(=O)NC(=O)C2)C(=O)[C@@H](C)C1 | -3.88% (inactive) | –
35 | CCC(=O)O[C@@H]1C=C2CCC3C(CCC4(C)C3CC[C@@H]4OC(=O)CC)C2CC1 (stereo not given in full) | -13% (inactive) | –
36 | O=C(CCl)CCl | 1.69% [at 81.1 µM] (inactive) | –
37 | COc1ccc2c(c1OC)C(=O)O[C@H]2[C@@H]1c2cc3c(cc2CCN1C)OCO3 | 0.759% (inactive) | –
38 | CCNC(=O)NC(=O)/C(C#N)=N/OC | 7.57% (inactive) | –
39 | CN1CC[C@]23c4c5ccc(O)c4O[C@H]2[C@@H](O)C=C[C@H]3[C@H]1C5 | 5.3% [at 81.1 µM] (inactive) | –
40 | CCOC(=O)c1cn2nc(OP(=S)(OCC)OCC)cc2nc1C | -7.25% (inactive) | –
